Hits are enriched below; roughly 7% of the tested compounds scored in any of these assays.
IL1B secr inh – qHTS for Inhibitors of Inflammasome Signaling: IL-1-beta AlphaLISA Primary Screen | THP-1 LPS/ATP IL-1B secretion, AlphaLISA, 16 h; active compounds read low | activity change, % at 57.5 µM | 360,000 compounds, 4.7% hits | AID 743279, 2014; in the data active = activity change below about -50%; inconclusive = mostly about -30% to -49%; also: % is scaled to controls: 0 for no effect and ±100 for the full control effect
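THP-1 cells pretreated 1 hr with compounds (up to 57.5 uM final), then stimulated with LPS (250 ng/mL final) plus ATP (1.25 mM final); secreted IL-1B measured by AlphaLISA after 16 hr, decreased signal indicating inhibition.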
a7 integrin act – qHTS for Activators of Integrin-Mediated Alleviation for Muscular Dystrophy. Potency, µM (highest dose often 38.3 µM), without a hit: top-dose activation, actives largely listed as activators. alpha7betagal myoblasts, beta-gal FDG fluorescence, 48 h. 350,000 compounds, 0.064% hits;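 also: potency is read from the fitted curve at half-maximal effect; 100% = response of the positive control SU9516; nearly all actives have a fitted effect of over 60% in size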
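alpha7betagal+/- myoblasts (passage 13, 250/well) treated 48 h at 37C with compounds at 1:260 dilution of DMSO stock. Lysed, then beta-galactosidase activity read as FDG fluorescence (ex 480/em 540) after 30 min, with pre-read for autofluorescence.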
D3 ag – qHTS of D3 Dopamine Receptor Agonist: qHTS; D(3) dopamine receptor (Homo sapiens), P35462; D3R DiscoveRx beta-arrestin cells, luminescence, 90 min; max activation, %; 410,000 compounds, 0.58% hits; AID 652048, 2013; in the data active = max activation above about 30%; also: 0% is about no effect
Target sequence (P35462 whole entry, looked up): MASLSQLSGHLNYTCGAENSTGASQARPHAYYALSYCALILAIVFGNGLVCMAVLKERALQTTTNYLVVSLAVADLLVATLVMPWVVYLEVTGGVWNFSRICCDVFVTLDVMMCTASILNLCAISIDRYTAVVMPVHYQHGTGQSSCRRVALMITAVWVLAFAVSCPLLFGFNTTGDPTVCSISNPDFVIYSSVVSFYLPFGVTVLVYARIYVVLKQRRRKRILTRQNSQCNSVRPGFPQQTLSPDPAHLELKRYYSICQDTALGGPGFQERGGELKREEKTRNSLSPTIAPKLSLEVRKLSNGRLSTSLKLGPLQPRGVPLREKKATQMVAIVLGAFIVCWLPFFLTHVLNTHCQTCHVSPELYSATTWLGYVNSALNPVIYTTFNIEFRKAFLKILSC
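Cells at 1500/well, incubated overnight, then treated with pinned compounds (dopamine as control) for 90 min at 37 degrees C. DiscoveRx reagent added for 30 - 60 minutes at room temperature; luminescence read.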
D3 antag – qHTS of D3 Dopamine Receptor Antagonist: qHTS | D(3) dopamine receptor (Homo sapiens), P35462 | D3R cells, DiscoveRx beta-arrestin luminescence, antagonist mode; active compounds read low | 360,000 compounds, 2.5% hits | max response, negative = inhibition, %; in the data active = max response below about -50%; inconclusive = no clear call, values can overlap the other calls; also: % is scaled to controls: 0 for no effect and ±100 for the full control effect
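Cells plated overnight at 1500 cells/well, then exposed to library compounds with dopamine controls for 90 minutes at 37 degrees C. DiscoveRx reagent added for 30–60 minutes at room temperature; luminescence read, quantitative HTS format.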
ATXN2 expr inh – Primary qHTS for Inhibitors of ATXN expression; HEK-293 ATXN2-luciferase reporter, luminescence, 24 h; Potency, µM (doses to about 57 µM), without a hit: top-dose activity change, negative = inhibition, actives largely listed as inhibitors; 360,000 compounds, 0.72% hits; also: potency is read from the fitted curve at half-maximal effect; % is scaled to controls: 0 for no effect and ±100 for the full control effect; nearly all actives have a fitted effect of over 55% in size
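ATXN2-luciferase reporter cells (luciferase flanked by upstream and downstream ATXN2 gene portions) were treated 24 h at 37 °C with compounds at up to 57 uM. SteadyGlo luminescence gave expression; GF-AFC fluorescence gave viability.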
ATXN viability – Viability Counterscreen for Primary qHTS for Inhibitors of ATXN expression. Potency, µM (series often up to 56.7 µM), usual class: cytotoxic. 400,000 compounds, 0.49% hits. S2 cells (HEK-293 line with an ATXN2-luciferase reporter) viability, CellTiter-Fluor protease fluorescence, 24 h. AID 651635, 2014; also: potency is read from the fitted curve at half-maximal effect; nearly all actives have a fitted effect of over 40% in size
* hit, by the source's call; [ ] = another dose, or the depositor's remark. Unless noted, calls follow the shape of the dose curve; as a rule, active = well fitted curve in the direction sought with a large enough effect; inconclusive = small, poorly fitted or top-dose-only effect, or another doubt; inactive = no such curve, though single readings can be large; an effect the other way counts as inactive or inconclusive.

CNCCCOc1cccc(OC(C)C)c1 was read as IL1B secr inh -6, a7 integrin act -28%, D3 ag -6, D3 antag -13, ATXN2 expr inh 3% and ATXN viability inconclusive.
Screening CCc1cccc(NC(=O)COC(=O)/C=C/c2cccs2)c1 returned IL1B secr inh 1, a7 integrin act 15%, D3 ag -2, D3 antag -5, ATXN2 expr inh 3% and ATXN viability inactive.
Screening CCc1nn2cc(C(=O)c3ccccc3O)cnc2c1-c1ccc(F)cc1 returned IL1B secr inh -69*, a7 integrin act -4%, D3 ag 8, D3 antag 15, ATXN2 expr inh -5% and ATXN viability inactive.
Screening O=C(CSc1nnc(Cn2nnc3ccccc32)o1)Nc1cccc(Cl)c1 returned IL1B secr inh 17, a7 integrin act -14%, D3 ag 3, D3 antag -13, ATXN2 expr inh 42% and ATXN viability inactive.
Screening COc1cc(/C=N/N2CCN(C3c4ccccc4-c4ccccc43)CC2)ccc1O returned IL1B secr inh 0, a7 integrin act -10%, D3 ag -1, D3 antag 18, ATXN2 expr inh -8% and ATXN viability inactive.
For COc1ccccc1/C=C/C=C(\C#N)C(=O)NC(C)c1ccccc1 (centres undefined) the results were IL1B secr inh -94*, a7 integrin act -19%, D3 ag -10, D3 antag -18, ATXN2 expr inh -21% and ATXN viability inactive.
`Cc1ccc(-n2nc(C)c(NC(=O)CCl)c2C)cc1` gave IL1B secr inh -89*, a7 integrin act -50%, D3 ag -1, D3 antag 10 and ATXN2 expr inh -36%.
`Cc1cc(F)ccc1S(=O)(=O)Nc1ccccc1C(=O)Nc1ccccc1-c1nc2ccccc2[nH]1` gave IL1B secr inh -79*, a7 integrin act -64%, D3 ag 23, D3 antag 51 and ATXN2 expr inh inconclusive.
`O=C(NC(=S)Nc1cccc2cccnc12)c1cccs1` gave IL1B secr inh 11, a7 integrin act 10%, D3 ag 1, D3 antag -4 and ATXN viability inactive.
O=C(/C=C/c1cccs1)c1cc(Br)ccc1OC(=O)N1CCOCC1 was read as IL1B secr inh -98*, a7 integrin act -41%, D3 ag -2, D3 antag -11, ATXN2 expr inh inconclusive and ATXN viability inactive.
O=CNc1cc(-c2ccc(C(=O)NC3CC3)cc2)cn2c(-c3ccc(F)cc3)cnc12 was read as IL1B secr inh -78*, D3 ag 16, D3 antag 12, ATXN2 expr inh inconclusive and ATXN viability inconclusive.
Screening CN(CC(=O)NCC1COc2ccccc2O1)S(=O)(=O)c1ccc(Cl)cc1 (centres undefined) returned IL1B secr inh 9, a7 integrin act -15%, D3 ag -10, D3 antag -17, ATXN2 expr inh 8% and ATXN viability inactive.
Fc1ccc(OCc2nn[nH]n2)c(F)c1 was read as IL1B secr inh -11, a7 integrin act inconclusive, D3 ag 0, D3 antag -10 and ATXN viability inactive.
CCOc1ccc(-c2[nH]ncc2Oc2cccc(OC)c2)c(O)c1 was read as IL1B secr inh -5, a7 integrin act -16%, D3 ag -1, D3 antag -2, ATXN2 expr inh -33% and ATXN viability inactive.
`Cc1ccc(C#N)c(SCc2cccc(Br)c2)n1` gave IL1B secr inh 14, a7 integrin act -53%, D3 ag 2, D3 antag 90 and ATXN viability inactive.
Nc1nc(SCc2ccccc2)c2ncn(C3CCCCC3)c2n1 was read as IL1B secr inh -78*, a7 integrin act 11%, D3 ag 16, D3 antag 27, ATXN2 expr inh -5% and ATXN viability inactive.
CC(C)C[C@@H](CN1CCC[C@H]1CN1C(=O)C(=O)NC[C@@H]1Cc1ccccc1)N1C[C@H](Cc2ccccc2)N(CC2CCCCCC2)C(=O)C1=O was read as IL1B secr inh -80*, D3 ag -3, D3 antag -11 and ATXN2 expr inh inconclusive.
Screening NC(=O)C1CCN(C2CC(=O)N(Cc3cccs3)C2=O)CC1 (centres undefined) returned IL1B secr inh 0, a7 integrin act 3%[7.66 µM], D3 ag -5, D3 antag -5, ATXN2 expr inh -9% and ATXN viability inactive.
Screening Cc1[nH]n2c(=O)cc(-c3ccc(Cl)cc3)nc2c1-c1ccccc1 returned D3 ag -20, ATXN2 expr inh 3.5µM* and ATXN viability inactive.
`O=C(NC1CCCC1)C(c1ccc(F)cc1)N(Cc1ccc(Cl)cc1)C(=O)CCl` (centres undefined) gave IL1B secr inh -102*, a7 integrin act -66%, D3 ag 5, D3 antag 6, ATXN2 expr inh -1% and ATXN viability inactive.
`Cc1cc(C)cc(-n2c(SCC(=O)NCc3ccco3)nc3c([nH]c4ccccc43)c2=O)c1` gave D3 ag 0, ATXN2 expr inh 7% and ATXN viability inactive.
CSc1ccc(/C=N/n2c(Cc3ccc(Br)cc3)n[nH]c2=S)cc1 was read as IL1B secr inh -13, a7 integrin act 11%, D3 ag -8, D3 antag inconclusive, ATXN2 expr inh -10%[11.3 µM] and ATXN viability inactive.
Screening CCCCNC(=O)COC(=O)c1c2c(nc3ccccc13)/C(=C/c1cccs1)CC2 returned IL1B secr inh -27, a7 integrin act -15%, D3 ag 69*, D3 antag 11 and ATXN2 expr inh 27%.
For O=c1[nH]c2ccccc2n1CCCN1CCCCC1 the results were IL1B secr inh 8, a7 integrin act 11%, D3 ag -16, D3 antag -61*, ATXN2 expr inh 0%[11.3 µM] and ATXN viability inactive.
